Bioassay records from PubChem.
Hits are enriched below; roughly 6.8% of the tested compounds scored in any of these assays.
MK inhibit – inhibitors of Streptococcus pneumoniae mevalonate kinase | purified MK, PK/LDH-coupled NADH absorbance 340 nm | AID 555 | inhibition, % at 10 µM | 65,000 compounds, 0.48% hits;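 active = ranked among the strongest by inhibition in the single 10 µM screen, a fixed top-ranked set picked for dose follow-up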
Spn PMK inh – S. pneumoniae PMK inhibition; 65,000 compounds, 0.49% hits; inhibition, % at 10 µM; purified PMK, PK/LDH-coupled NADH absorbance 340 nm;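 active = top-ranked compounds by inhibition in the single 10 µM screen, taking a fixed number of the strongest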
DPM-DC inhibit – inhibitors of Streptococcus pneumoniae diphosphomevalonate decarboxylase; purified DPM-DC, PK/LDH coupled NADH fluorescence; calls only at 10 µM; 65,000 compounds, 0.49% hits;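 active = the 320 compounds with the highest percent inhibition in the single-dose primary screen, excluding strongly autofluorescent ones, cut at about 32% in these data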;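 note: kinetic rate of NADH fluorescence loss reporting ADP formed by the decarboxylase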
Abs 340nm – absorbance at 340 nm | compound absorbance at 340 nm, fold over control | AID 708 | fold change at 10 µM | 65,000 tested, under 10 active;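 active = at 10 µM dose, initial 340 nm absorbance at least 2 fold that of control wells; inactive = change under 2 fold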;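 note: initial absorbance extrapolated from kinetic A340 decline of NADH oxidation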
Autofluor 339 – intrinsic fluorescence of library compounds, ex339/em460 – biochemical, MLSMR library, data from DPM-DC assay, artefact control, profiling panel; compound autofluorescence, ex339/em460 nm, NADH buffer; active compounds read high; 1 = no-compound wells, NADH background; fluorescence fold increase at 10 µM; 65,000 compounds, 5.5% hits; AID 709;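 active = at 10 µM, mean starting fluorescence two-fold or more over control wells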;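 note: signal is the first read of a kinetic run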
NADH coupling – blocks coupling enzymes of NAD/NADH assays; IC50, µM (titrated, usually from 10 µM); coupled PK/LDH NADH assays, four targets; 65,000 compounds, 0.02% hits;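 active = single-dose screening hits from any of four coupled enzyme assays that gave an IC50 when retested across doses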;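 note: the DPM-DC format reads NADH fluorescence rather than 340 nm absorbance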
Each line names hits and unclear results; the compound was inactive in the other large screens; [ ] = another dose, or the depositor's remark.

CC(NC(=O)C(CC(=O)OC(C)(C)C)NC(=O)OC(C)(C)C)C(N)=O (stereo not given)	none
Cc1ccc(-c2oc3ccccc3c(=O)c2O)cc1	none
Fc1ccc2[nH]c3c(N4CCN(C5CCCCC5)CC4)ncnc3c2c1	Autofluor 339 2.3 (not shown: DPM-DC inhibit)
COc1ccc(CN2C(=O)NC3(CCCCCC3)C2=O)cc1F	none
O=S(=O)(NCCc1ccncc1)c1cc(Br)ccc1F	none
CCCC(=O)Nc1cnc(NC(=O)c2cccc(F)c2)cc1C	none
Cc1coc2cc3oc(=O)c4c(c3cc12)CCC4	DPM-DC inhibit active[may fluoresce], Autofluor 339 2.75
Nc1[nH]nc2nc(N3CCCC3)nc(-c3ccccc3)c12	none
Cn1nc(CC(=O)NCCN2C(=O)CSC2=O)c2ccccc2c1=O	none
CCOC(=O)c1sc2nc(N3CCOCC3)c3c(c2c1N)CCN(C)C3	Autofluor 339 3.7 (not shown: DPM-DC inhibit)
Cn1c(-c2ccc(CN3CCCCC3)o2)nc2ccccc21	Autofluor 339 2.1
Cc1nc(CNS(=O)(=O)c2ccccc2F)cs1	none
COc1ccc(OC)c(S(=O)(=O)Nc2cnc3ccccc3c2)c1	none
CCOC(=O)N1CCN(C(=O)c2cn(C)c(=O)c3c2c2ccccc2n3C)CC1	Autofluor 339 3.54
O=C(Cc1ccccc1)Nc1ccc(-c2nnc(-c3ccco3)o2)cc1	Autofluor 339 2.65
CCOc1ccc(N(CC(=O)Nc2ccc3c(c2)OCCO3)S(=O)(=O)c2c(C)noc2C)cc1	none
O=C(CCCCn1c(=O)[nH]c2ccccc2c1=O)NCCC1=CCCCC1	none
O=C(c1cccc(S(=O)(=O)NCCOc2ccccc2)c1)N1CCN(c2ncccn2)CC1	none
Cc1c(Cl)cccc1N(CC(=O)NC1CCCCC1)S(C)(=O)=O	none
COc1ccc(OC)c(C2C3CN(C(C)C)CC=C3C(C#N)=C(N)C2(C#N)C#N)c1 (stereo not given)	none
COc1ccc(Cl)cc1NC(=O)c1ccco1	none
CCc1c(C)c2ccc(OCC(=O)OC)cc2oc1=O	Autofluor 339 2.9 (not shown: DPM-DC inhibit)
CC1CCCC(C)N1C(=O)CSc1nnc(CSc2ncccn2)n1C (stereo not given)	none
COc1cc(OC)c2c(C)cc(=O)oc2c1	Autofluor 339 3.8 (not shown: DPM-DC inhibit)
CCOC(=O)C1CCCN(CCCc2ccccc2)C1 (stereo not given)	none
CCOC(=O)C1=C(C)NC(=O)NC1/C(C)=C/c1ccccc1 (stereo not given)	Spn PMK inh 38.0
Cc1ccc(SCc2cc(=O)n3[nH]cnc3n2)cc1	none
Cc1ccc(-c2noc(CCC(=O)NCCN3CCOCC3)n2)cc1	none
O=C(O)c1ccc(-c2ccc(O)c(F)c2)cc1	none
COCc1cc(C)nc2sc(C(=O)Nc3nccs3)c(N)c12	Autofluor 339 2.2 (not shown: DPM-DC inhibit)
N#Cc1nc(-c2ccco2)oc1NCc1ccco1	Autofluor 339 2.4 (not shown: DPM-DC inhibit)
COCCn1c(N)c(C(=O)NCc2cccs2)c2nc3ccccc3nc21	Autofluor 339 3.7 (not shown: DPM-DC inhibit)
Clc1ccc2nc3ccccn3c2c1	Autofluor 339 2.2 (not shown: DPM-DC inhibit)
CCOc1ccc(NC(=O)COC(=O)c2cccnc2)cc1	none
COCCCn1cnc2oc3nc4ccccc4nc3c2c1=O	Autofluor 339 3.2
Cc1c(Cc2ccccc2)c(=O)oc2c(C)c(OCc3nn[nH]n3)ccc12	Autofluor 339 3.85 (not shown: DPM-DC inhibit)
S=c1[nH]nc(-c2ccccc2)n1C1C=CCCC1 (stereo not given)	DPM-DC inhibit active
CCCC12CN3CC(CCC)(CN(C1)C3C(O)C(O)C(O)CO)C2=O (stereo not given)	none
O=C(CCN1CCCCC1)NCC1OCCc2ccccc21 (stereo not given)	none
Cc1c(NC(=O)CN2C(=O)c3ccccc3S2(=O)=O)c(=O)n(-c2ccccc2)n1C	none
CC(C)Cc1nc(N2CCOCC2)c(C#N)c2c1COC(C)(C)C2	Autofluor 339 2.36 (not shown: DPM-DC inhibit)
CN(C)c1oc(-c2ccco2)nc1C#N	Autofluor 339 4 (not shown: DPM-DC inhibit)
O=c1c2ccccc2c(/C=N/n2cnnc2)c(O)n1-c1ccccc1F	Autofluor 339 2.97
Cc1nn(-c2ccccc2)c(C)c1NS(=O)(=O)c1ccccc1	none
COc1cc(OC)c(-c2nn3c(-c4cccnc4)nnc3s2)cc1OC	Autofluor 339 3.9 (not shown: DPM-DC inhibit)
COc1ccc(C2c3c(oc4ccc(C)cc4c3=O)C(=O)N2c2cc(C)ccn2)cc1OC (stereo not given)	none
COc1ccc(NC2CC(=O)NC2=O)cc1 (stereo not given)	Spn PMK inh 26
OCC1CCCN(Cc2ccc(-c3ccccc3)cc2)C1 (stereo not given)	MK inhibit 41
CCC1c2ccc(C)n2CCN1C(=O)Nc1ccccc1C(=O)OC (stereo not given)	Autofluor 339 2.5
Cc1[nH]nc2c1C(c1ccc(F)cc1)C1=C(CC(C)(C)CC1=O)N2 (stereo not given)	Autofluor 339 3.14 (not shown: DPM-DC inhibit)
COc1ccc(-c2nc(C#N)c(N3CCCCCC3)o2)cc1	Autofluor 339 2.3 (not shown: DPM-DC inhibit)
COCc1cc(C)[nH]c(=O)c1C#N	Autofluor 339 2.2 (not shown: DPM-DC inhibit)
Cc1cccc2cc3c(NC(=O)CC(C)C)nn(C)c3nc12	Autofluor 339 2.85
CCOc1cccc(NC(=O)C2CC(=O)N(C)C(=Nc3cccc(F)c3)S2)c1 (stereo not given)	none
O=C(NC1CCCCC1)c1ccc(S(=O)(=O)NCc2cccnc2)cc1	none
N=c1c(C(=O)NCc2ccc(F)cc2)cc2c(=O)n3ccccc3nc2n1Cc1ccco1	Autofluor 339 2.7
Cc1c2c(n3c(nc4ccccc43)c1C#N)N(Cc1ccccn1)CC2	Autofluor 339 4.9 (not shown: DPM-DC inhibit)
CCCc1cc(=O)[nH]c(SCC(=O)N2CCN(c3ccc(F)cc3)CC2)n1	none
CCOC(=O)c1cc2nc(Nc3ccc(OC)cc3)sc2s1	DPM-DC inhibit active
Cc1c(C(=O)NCc2ccc3c(c2)OCO3)sc2nc(-c3ccccc3)cn12	DPM-DC inhibit active
CC(=O)N1CCN(c2nc(CC(C)C)c3c(c2C#N)CCC3)CC1	Autofluor 339 2.3 (not shown: DPM-DC inhibit)
CCOC(=O)C1CCN(C(=O)Cn2cc3c(n2)CCC(C)C3)CC1 (stereo not given)	none
O=C(NCc1ccccc1)N(Cc1cc2cc3c(cc2[nH]c1=O)OCO3)CC1CCCO1 (stereo not given)	Autofluor 339 3.7 (not shown: DPM-DC inhibit)
N#CCCn1c2ccccc2c2nc3ccccc3nc21	none
Cc1ccc2c(c1)nc(NCCO)n2C	Autofluor 339 2.08
COc1cccc(NC(=O)c2oc3ccccc3c2NC(=O)c2ccc3c(c2)OCO3)c1	Autofluor 339 2.6
C1CCCN(CCCCN2CCCCCC2)CC1	none
CCCc1cc(=O)oc2cc(OCC(=O)N(C)C)c(Cl)cc12	none
